Bioassay records: PubChem, National Center for Advancing Translational Sciences (NCATS)
Shiga toxin inh: A qHTS for Small Molecule Inhibitors of Shiga Toxin | Vero cells, Shiga toxin protein synthesis inhibition reporter | inhibition, % at 38.7 µM | 290,000 compounds, 9.2% hits | AID 2315, 2010; in the data active = inhibition mostly above about 28%, no sharp cut-off; inactive = mostly below about 43%; also: 0% is about no effect
Pf growth 96h: Primary qHTS for delayed death inhibitors of the malarial parasite plastid, 96 hour incubation; P. falciparum luciferase reporter growth, 96 h; AID 504834, 2011; 320,000 compounds, 6.9% hits; Potency, µM (doses to about 28.7 µM), without a hit: at the top dose activity change, negative = inhibition, usual class: inhibitors; also: potency is read from the fitted curve at half-maximal effect; % is scaled to controls: 0 for no effect and ±100 for the full control effect
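Compounds incubated with erythrocytes infected by luciferase-expressing P. falciparum (2% hematocrit, 0.05% parasitemia final) for 96 hours, 37 C in 5% CO2. Growth inhibition scored as decreased luciferase luminescence.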
Pf growth 48h: Primary qHTS for delayed death inhibitors of the malarial parasite plastid, 48 hour incubation; P. falciparum luciferase growth in erythrocytes, 48 h; Potency, µM (top dose mostly 28.7 µM), without a hit: at the top dose activity change, negative = inhibition, actives largely listed as inhibitors; 310,000 compounds, 5.9% hits; AID 504832, 2011; also: potency is read from the fitted curve at half-maximal effect; % is scaled to controls: 0 for no effect and ±100 for the full control effect
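First compound was added to culture medium, then infected red cells at 0.1% parasitemia and 2% hematocrit (final). After incubation at 37 C under 5% CO2, luciferase detection reagent was dispensed and light output recorded.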
NS1 function inh: qHTS Assay for Inhibitors of Influenza NS1 Protein Function; Potency, µM (highest dose often 46.1 µM), without a hit: at the highest dose activity, positive = more growth; 270,000 compounds, 0.4% hits; AID 2326, 2010; calls by dose curve; also: potency is read from the fitted curve at half-maximal effect; actives are rising curves; nearly all actives have a fitted effect of over 50% in size
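Recovery from NS1-induced slow growth read by OD600 in budding yeast switched to galactose assay medium (pH 6.0, -URA) at 1:100 dilution. Compound 23 nl per well; the matching strain lacking NS1 serves as control.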
Cycloheximide cs: Cycloheximide Counterscreen for Small Molecule Inhibitors of Shiga Toxin. max response, %. AID 2314, 2010. cell reporter, cycloheximide protein synthesis inhibition counterscreen. 300,000 compounds, 12% hits; in the data active = max response mostly above about 13%, no sharp cut-off; inactive = mostly below about 14%; also: read at 38.3 µM for the half of the compounds with a filed dose; 0% is about no effect
* marks the source's active call; other numbers are inactive results; ? = inconclusive; / = no result shown; + = active, no number. Sampled rows, rich in hits. Any-hit rate of the full collection: about 21%. Unless noted, calls follow the shape of the dose curve; as a rule, active = well fitted inhibition curve with a large enough effect; inconclusive = small, poorly fitted or top-dose-only effect, or another doubt; inactive = no such curve, though single readings can be large or run the other way.

SMILES	Shiga toxin inh	Pf growth 96h	Pf growth 48h	NS1 function inh	Cycloheximide cs
CCn1c(SCC(=O)N2CCC(C(N)=O)(N3CCCCC3)CC2)nnc1-c1ccccc1	13.7	-16.5%	20.7%	?	7.9
COc1ccc(-n2nnc3c(SCC(=O)c4ccccc4)ncnc32)cc1	-6.1	1.85µM*	-3.6%	5.2%	0.9
CCC(C)C(=O)Nc1ccc(OC)cc1[N+](=O)[O-] (configuration not stated)	-11.6	252.1%	19.4%	-0.6%	-2.4
COC(=O)c1ccc(OC(=O)N2CCOCC2)cc1	/	3.0%	40.6%	-2.8%	-1.7
O=C(N/N=C/c1ccc[nH]1)c1ccccc1O	39.9*	?	80.7%	-3.1%	36.9*
Cc1cccc(C(=O)N2CCc3cc(-c4csc(NC(=O)CN5CCCC5)n4)ccc32)c1	8.9	?	?	3.4%	9.3
O=C(CSc1nnc(CNc2ccc(F)cc2)n1-c1ccccc1)N1CCOCC1	21.3	?	?	-1.6%	-5.1
O=C(N/N=C/c1c(O)n(Cc2ccc(F)cc2)c(=O)[nH]c1=O)c1ccccc1O	50.2	?	11.6%	?	8.6
CC(C)(C)Nc1nc(Oc2ccc(=O)[nH]n2)nc(N2CCOCC2)n1	-5.9	-24.9%	-6.3%	/	8.2
COc1cc(/C=N/NC(=O)c2cc(-c3ccccc3)nc3ccccc23)ccc1O	45.2*	36.3%	-40.2%	25.2%	23.5*
Cc1ccc(C(=O)N2CCC(C(=O)NC3CCCCCC3)CC2)cc1	55.7	?	?	-5.9%	27.6*
COc1cc(CNc2ccc3[nH]c(=O)[nH]c3c2)ccc1OCc1ccccc1F	36.8*	347.9%	-5.4%	7.2%	19.3*
Cc1ccc(-c2cc(C(=O)N/N=C/c3ccoc3)c3ccccc3n2)cc1	-3.6	9.28µM*	-1.2%	4.2%	18.6
COc1ccc(CNC(=S)Nc2ccc(Br)cc2)cc1	14.1	69.7%	2.2%	4.7%	-3.8
NC(=O)c1ccc(NC(=O)c2ccc(CN3CCOCC3)cc2)cc1	-10.7	4.3%	/	5.1%	-1.6
COC(=O)CNC(c1ccccc1)c1cc(Br)ccc1NC(C)=O (configuration not stated)	-2.5	0.2%	3.3%	-2.2%	-5.3
C=CCNC(=O)COC(=O)c1ccc(Cl)c(S(=O)(=O)N(Cc2ccccc2)c2ccccc2)c1	21.0	15.0%	?	20.0%	2.9
C/C(Cn1nc([N+](=O)[O-])cc1C)=N\NC(=O)COc1ccccc1[N+](=O)[O-]	+	47.0%	33.6%	0.8%	24.9*
CCN(CC)C(=O)Cn1c(C)c(/C=C/c2cc[n+](C)cc2)c2ccccc21	-12.2	?	1.65µM*	-0.2%	1.9
CC(C)[N+]1(C)[C@@H]2CC[C@@H]1CC(OC(=O)C(CO)c1ccccc1)C2 (some centres not stated)	/	22.7%	-3.8%	/	/
COc1ccccc1NC(=O)c1nn(-c2cccc(C(F)(F)F)c2)ccc1=O	-8.4	?	15.5%	14.3%	1.0
CCn1cc(C(=O)O)c(=O)c2cc(F)c(N3CCN(S(=O)(=O)c4ccc(NC(C)=O)cc4)CC3)cc21	-10.1	?	6.57µM*	?	-7.0
O=C(/C(C=Nc1cc2c(oc1=O)CCCC2=O)=C(\O)c1ccccc1)c1ccccc1	125.2*	55.7%	23.9%	1.2%	39.8*
CCN(CC)C(=S)Nc1ccc([N+](=O)[O-])cc1	2.0	-28.2%	9.5%	1.1%	3.0
Cc1ccc(C(=O)C(C)OC(=O)CCN2C(=O)C3C4C=CC(C5CC45)C3C2=O)cc1 (configuration not stated)	-6.2	17.8%	13.2%	-4.0%	-3.0
SMILES	Shiga toxin inh	Pf growth 96h	Pf growth 48h	NS1 function inh	Cycloheximide cs
Cc1c(C(=O)/C=C/N(C)C)nnn1-c1ccc(Cl)cc1Cl	57.6*	?	-49.9%	-32.9%	13.5
C(=C\c1nnc2c3ccccc3ncn12)/c1ccccc1	60.7*	165.9%	128.5%	-44.8%	51.4*
CCOC(=O)Cn1c(=O)oc2cc(S(=O)(=O)N3CCc4ccccc43)ccc21	-13.0	13.1µM*	/	-11.7%	-2.9
COc1ccc(NC(=O)c2csc3c2CCCC3)cc1	72.4*	243.7%	173.7%	-5.7%	50.6*
CC(Nc1cc(N2CCN(S(C)(=O)=O)CC2)ccc1[N+](=O)[O-])c1ccccc1 (configuration not stated)	-11.2	-5.0%	?	-1.9%	-2.7
CN1CCN(Cc2nc3ccccc3c(=O)n2Cc2nc(-c3ccc([N+](=O)[O-])cc3)cs2)CC1	-36.4	2.62µM*	?	20.3%	-8.8
OCC[C@H]1C[C@@H](O)[C@H](O)[C@@]2(OCc3ccccc32)O1	/	69.8%	24.8%	/	/
CC(Nc1cc(N2CCN(S(=O)(=O)N(C)C)CC2)ccc1[N+](=O)[O-])c1ccccc1 (configuration not stated)	2.4	182.3%	14.7µM*	-2.2%	2.2
O=C(CC1C(=O)NCCN1C/C=C/c1ccccc1)NCCCC1CCCC1 (configuration not stated)	74.6*	?	25.1%	1.8%	37.3*
COc1cc(CNc2ccc(N3CCN(C(C)=O)CC3)cc2)ccc1OCc1ccc(F)cc1	74.7*	?	-15.6%	2.0%	24.7*
COc1cccc(NC(=O)c2csc3c2CCCC3)c1	104.1*	8.9%	52.2%	-34.9%	40.4*
Cn1c2cc(S(C)(=O)=O)sc2c2cnn(Cc3ccccc3F)c(=O)c21	-2.2	/	/	/	-6.9
COc1ccc(Nc2nc(-c3ccc4c(c3)NC(=O)CO4)cs2)cc1	127.9*	?	?	/	26.7*
COCCNC(=O)Cn1nc(-c2ccc(Cl)cc2)c2ccccc2c1=O	-19.2	?	5.5%	-2.2%	-1.1
COc1cccc(OCC(=O)Nc2cc(Cl)ccc2Oc2ccccc2)c1	-9.0	?	?	-2.7%	-1.2
CCOc1ccc(-c2cc(C(=O)N/N=C/c3cccnc3)c3ccccc3n2)cc1	62.5*	?	20.7%	14.2%	26.2*
CCC(=O)N1c2ccc(S(=O)(=O)N3CCN(c4ccc([N+](=O)[O-])cc4)CC3)cc2CC1C (configuration not stated)	4.6	30.5%	?	11.9%	-1.4
COc1cc(CNc2ccc3[nH]c(=O)[nH]c3c2)ccc1OCc1c(F)cccc1Cl	6.9	29.1%	12.5%	6.1%	2.2
Nc1nc(SCCO)[nH]c(=O)c1NC(=O)c1ccc(Br)o1	-3.9	28.1%	101.3%	-1.0%	-2.6
COc1cccc(Cn2c(=O)oc3ccccc32)c1	44.6*	48.6%	46.6%	1.4%	41.5*
COc1ccc(OCCCn2c(=O)oc3ccccc32)cc1	-5.9	-16.1%	-29.1%	-4.1%	18.8*
Clc1ccc2c(N/N=C/c3ccc(Br)cc3)ccnc2c1	21.1	1.47µM*	0.329µM*	-22.4%	8.7
CC(C)(C)c1ccc(C(=O)NNC(=O)c2ccc(Cl)cc2)cc1	-8.1	?	1.8%	7.5%	-3.3
COc1ccc(CNC(=O)c2csc3c2CCCC3)cc1	/	-20.4%	-4.2%	/	/
Cc1ccccc1Nc1nn2c(=O)c3ccccc3nc2s1	20.8	2.62µM*	80.0%	1.8%	10.6
CCN(CC)c1ccc(NC2=C(Cl)C(=O)c3ccccc3C2=O)cc1	128.3*	2.94µM*	40.3%	-13.1%	59.7*
COc1ccccc1C(=O)NC(CCSC)C(=O)OC(C)C(N)=O (configuration not stated)	-6.9	-6.1%	15.5%	/	10.2
CCOC(=O)C1(CCc2ccccc2)CCN(C(=O)CN2C(=O)CSC2=O)CC1	2.5	-3.2%	30.6%	1.9%	-4.0
